# Hit rate of the full screen: of about 330,000 compounds, about 4,900 (1.5%) were called active. Shown is part of a subset that was picked to be rich in actives. Unmarked numbers belong to inactive results.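 The calls were made as follows: active = inhibition above about 50% at the single test dose (limit read from the data); inactive = the rest.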
# Target: Sentrin-specific protease 7 (Homo sapiens) (UniProt Q9BQF6)
# Experiment: SENP7 protease inhibitors, primary screen, biochemical, luminescence, uHTS (AID 434973);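 also: plate controls were DMSO with enzyme for no effect and no enzyme buffer wells for full effect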
# Details: recombinant SENP7, Z-RLRGG-aminoluciferin luminescence, 40 min; at 5 µM; hits give high values
row,Structure (SMILES),inhibition
1,CCOC(=O)CSc1nnc(-c2ccc([N+](=O)[O-])cc2)o1,-2.17%
2,O=C(CCn1ccc([N+](=O)[O-])n1)Nc1nccs1,0.106%
3,COc1ccc(C(=O)NC(=S)Nc2ccc(Cl)cn2)cc1OC,-7.53%
4,C(=N/Nc1cc(N2CCOCC2)nc(N2CCOCC2)n1)/c1ccccc1,31.9%
5,O=C(NC1CCCC1)C(c1ccccn1)N(C(=O)c1csnn1)C1CCCC1 (stereo not given),4.87%
6,Cc1n[nH]c(=O)c2c(NC(=O)CSc3cc(Cl)ccc3Cl)oc(C)c12,-0.542%
7,CCCCNc1ccc(C(=O)Nc2cccc(C)n2)cc1[N+](=O)[O-],-7.17%
8,Cc1ccc(-c2csc(NC3OC(=O)c4ccccc43)n2)cc1 (stereo not given),-11.5%
9,Cc1ccc(CCCOC(=O)C[N+]2(C)CCCC2)cc1,8.46%
10,COCn1c(COc2ccccc2)nc2ccccc21,65.8% (active)
11,CC(C)(C)NS(=O)(=O)c1ccc(NC(=O)C2CCCO2)cc1 (stereo not given),3.51%
12,CC(C)c1c(C(=O)N/N=C/c2ccc(-c3ccccc3)cc2)nnn1-c1nonc1N,0.606%
13,Clc1ccc(-c2nc3ccccn3c2CN2CCSCC2)cc1,-5.08%
14,Cc1nc2cc(NC(=O)Nc3cccc(F)c3)ccc2n1C,96.5% (active)
15,CN(C)c1ccc(/C=C/C(=O)c2ccc(O)cc2)cc1[N+](=O)[O-],-14.8%
16,C/C(CC(=O)N1CCN(C=O)CC1)=N\NC(=O)c1ccc(Br)cc1,4.47%
17,O=C(Oc1ccc(C(=S)N2CCOCC2)cc1)c1ccc(F)cc1,2.03%
18,Cc1ccccc1N/N=C/c1ccc(N2CCOCC2)cc1,-3.84%
19,Cc1ccc(S(=O)(=O)NCC(=O)N(CC(=O)NC(C)(C)C)Cc2cccs2)cc1,0.604%
20,O=C(c1ccccc1F)N(Cc1ccccc1)Cc1ccccc1,-9.2%
21,C/C(=N\Nc1nc2ccccc2[nH]1)c1cccs1,65.2% (active)
22,O=C(Nc1ccccc1)Nc1nc2ccccc2s1,66% (active)
23,O=C(Nc1ccc(Cl)cc1)c1ccsn1,51% (active)
24,CCC1CCCCN1C(=S)Nc1ccc(S(=O)(=O)Nc2ncccn2)cc1 (stereo not given),-9.27%
25,CC(=C/c1ccccc1)/C=N/NC(=O)c1cc(C)oc1C,73% (active)

row,Structure (SMILES),inhibition
1,COc1ccc(N(CC(=O)NC2CCCCC2)C(=O)CNC(=O)c2ccco2)c(OC)c1,6.97%
2,CCN(C(=O)C1CCCN(c2nc(-c3ccc(OC)cc3)no2)C1)c1ccc(OC)cc1 (stereo not given),-0.167%
3,CCSc1nc2c(c(=O)[nH]1)C(c1cccnc1)C(C(=O)OC(C)C)=C(C)N2 (stereo not given),11%
4,COc1ccc(-c2cn3ccc(C)cc3n2)cc1,98.1% (active)
5,CC(OC(=O)c1ccc(Cl)cc1O)C(=O)NCCC1=CCCCC1 (stereo not given),-16.5%
6,Cc1cc(=O)[nH]c(S)c1C#N,7.81%
7,COc1ccc(OCC(=O)NCCc2ccc(S(N)(=O)=O)cc2)cc1,7.31%
8,Cc1ccc(C(=O)Nc2ccc(NC(=O)c3cccs3)cc2)c(C)c1,-5.29%
9,C1=C(CCNc2ncnc3c2cnn3-c2ccccc2)CCCC1,56.6% (active)
10,Cc1ccnc(NC(=O)CNC(=O)c2ccccc2)c1,-1.59%
11,Cc1c(Cl)c([N+](=O)[O-])nn1Cc1ccc(C(=O)N/N=C\c2cc(Cl)ccc2O)o1,10.1%
12,Clc1ccc(C2=CSC3=Nc4cccc5cccc(c45)N23)cc1,51.9% (active)
13,O=C(COC(=O)c1ccco1)Nc1ccc(Cl)cn1,4.97%
14,O=C(CCS(=O)(=O)c1ccccc1Cl)Nc1ccc(S(=O)(=O)Nc2ncccn2)cc1,5.16%
15,O=C(Nc1cccc(C(=O)N2CCCC2)c1)c1ccccc1,-13%
16,CCN(CC)CCn1c2c(c(SCC(=O)Nc3nc4ccccc4s3)nc1=O)CCCC2,4.47%
17,CC(=O)c1sc(N/N=C/c2ccc(C(C)C)cc2)nc1C,0.0938%
18,Oc1ccc(N=Nc2nccs2)c(O)c1,74.3% (active)
19,COC(=O)c1cccc(-n2[nH]nnc2=S)c1,8.95%
20,Cc1nn(C)c(C(=O)NNC(=S)NC2CCCCC2)c1Cl,15.8%
21,Nc1nc(C23CC4CC(CC(C4)C2)C3)cs1,3.32%
22,CCOc1ccc(-n2c(SCC(N)=O)nnc2-c2ccco2)cc1,6.82%
23,O=C(c1ccc(CS(=O)(=O)c2ccccc2)o1)N1CCN(c2ccccc2)CC1,-0.219%
24,COc1cccc(COC(=O)C2CCN(S(=O)(=O)c3ccc(Cl)cc3)CC2)c1OC,11.2%
25,CCOC(=O)c1ccc(Nc2cc3ccccc3c(=O)[nH]2)cc1,84.1% (active)
